# Laboratory results from the supplement of paper PMC6555819.
# How the values were obtained:
# Test in all cases: PBM binding z-score (relative to random genomic background probes); higher = stronger binding; sequences stand for … in GC…GCGATTGACAGCGTAGAATGAAGG
# [1] = tested on: RARb homodimer (NR concentration 270 nM)
# Outline: (§1)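 Ligand-free nuclear receptor dimers were bound for 1 h to custom Agilent 4×180K protein-binding microarrays. Detection used antibodies against each partner (one per run). Binding z-scores rest on regression-normalized fluorescence, with random background probes as the reference.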
# [2] = tested on: RARg:RXRa (NR concentration 270 nM, RXRa partner concentration 90 nM)
# Outline: as §1
# [3] = tested on: RARg homodimer (NR concentration 270 nM)
# Outline: as §1
# [4] = tested on: RXRa DBDmut IVT, anti-RXR (DBD mutation: RXRa K156A/R161A, NR concentration 90 nM)
# Outline: as §1
# [5] = tested on: RXRa homodimer (NR concentration 180 nM)
# Outline: as §1
# [6] = tested on: THRa:RXRa (NR concentration 90 nM, RXRa partner concentration 90 nM)
# Outline: as §1
# [7] = tested on: THRa homodimer (NR concentration 90 nM)
# Outline: as §1
# [8] = tested on: VDR:RXRa (NR concentration 270 nM, RXRa partner concentration 90 nM)
# Outline: as §1
# [9] = tested on: VDR homodimer (NR concentration 270 nM)
# Outline: as §1
Sequence,PBM binding z-score [1],PBM binding z-score [2],PBM binding z-score [3],PBM binding z-score [4],PBM binding z-score [5],PBM binding z-score [6],PBM binding z-score [7],PBM binding z-score [8],PBM binding z-score [9]
TCTATTAGGTGAAGGGCAACCGACGAGTCCGTTT,1.59,1.07,1.35,1.57,0.977,1.42,0.828,0.783,1.67
CCGAGTAGGTTATGGGGCATTCATGCAACGGTGA,0.909,0.699,0.725,0.0977,0.697,0.148,-0.334,0.118,0.21
CCTAGCAGGCCAATCTGAGTCACTCAAGGCTTGA,-0.614,-0.539,-0.118,0.122,-0.769,-0.175,-0.499,-0.947,-0.793
TCTATTAGTTGAAGGGCAACCAACGAGTCCGTTT,1.4,0.447,0.495,1.46,0.529,0.101,0.123,1.11,0.984
GGAACGAGGGCTAAGTTGATAGCATCTGTCGACG,-0.586,-0.0723,0.11,0.186,-0.114,-0.638,-0.828,-0.701,-0.365
CCTTACGGGTCAAGGTTATAGTACGGGTGGTACG,3.37,4.78,4.42,1.09,5.14,3.08,1,3.62,1.71
TCTGCTAGGTCAACGATGGTCAGCTAATCTGCTA,3.36,4.01,4.95,1.24,2.42,3.15,0.461,1.54,-0.403
TCATATAGGTAACAGGTGAAAGTCGGTGTGGTAA,1.03,0.519,0.556,1.41,1.11,0.822,0.292,0.96,0.21
CGTATTAGTTGACCATAAGGGCAACCGAAGCTCG,2.04,1.2,0.883,0.244,0.743,1.83,1.15,0.396,0.668
TCATATAGGTAAATGCAAGGTGAAAGTCCGATCT,1.3,1.09,0.776,1.93,1.36,2.64,1.5,1.37,0.698
TCGAGTAGGTTACCCATGGGGCATTCAGCTTTCT,0.802,1.61,0.414,0.106,0.689,0.2,-0.507,-0.0423,-0.557
CCCGAAAGGTCGTGCTCAGGTGAGTATACCAAAC,2.89,5.06,4.02,2.2,4.95,4.1,1.71,3.47,1.48
GATACAGGGTCAGCTAGAGGCGAGAGTATGGAAA,2.7,5.04,4.34,1.57,4.51,2.79,0.319,2.6,0.871
ATACCAAGGTGATCGTGACGTCGTTGATACTAAC,0.537,0.459,0.417,0.283,0.575,1.05,0.655,0.156,-0.00274
TCTTGTACATCAAGCAGGTTAAGAAAGCCTGAGT,0.323,0.395,0.0243,0.896,0.677,0.334,-0.0584,0.528,0.438
CCTTACGGGTCACGAGGTTATAACACGACGAGCG,3.99,6.07,5.32,1.5,6.99,3.79,0.991,5.28,1.63
ACTAGCAGGCCCAGGGTCACTCAAGATTAGTCCG,2.58,2.39,2.01,-0.284,2.78,2.73,1.17,2.19,1.14
CGACCTAGGTCAGAACAGGACAGTGAAGGATGAT,2.62,3.3,4.04,0.773,2.21,3.83,0.505,1.05,0.303

Sequence,PBM binding z-score [1],PBM binding z-score [2],PBM binding z-score [3],PBM binding z-score [4],PBM binding z-score [5],PBM binding z-score [6],PBM binding z-score [7],PBM binding z-score [8],PBM binding z-score [9]
AGAACGAGGGCAATGAGTTGATACCACGGGTGGC,0.985,1.02,1.7,2.06,0.987,0.993,-0.484,5.25,3.27
CATACATGGTCAGCTAGGCCAGAGTAGGGACGGC,0.263,0.156,0.731,-0.604,0.103,-0.289,-0.393,-0.459,-1.02
ACTCGGAGGACCAAGGTCAGAGCTACGCCAGTGA,2.9,2.35,2.61,0.197,2.03,2.44,1.17,1.34,0.899
CCTACTGGGCCACGAAAGGTCATTGAGTCAGTGA,4.62,4.82,4.58,0.536,5.23,3.79,0.857,4.67,1.69
CCTACTGGGCCATCTGGTCATTGATATCAACGTT,0.54,0.0182,0.419,-0.267,-0.224,-0.171,0.0962,-0.267,-0.0886
ATCGAAAGGTCCTGAGGTGAGTATACAGAAAGGC,1.02,1.36,0.977,-0.513,1,1.98,0.778,0.189,-0.0485
CGAACTAGGTCATTGACAGGACAGTGTATAGTAA,2.93,4.51,4.13,2.69,2.38,3.02,0.913,2.05,1.47
GCTTCTAGGTCAACTGATGGTCAGCTAAAGCTCG,3.97,5.38,5.89,1.54,3.56,3.5,1.79,2.06,0.255
TCATATAGGTAATTGCTAGGTGAAAGTCCGATCT,0.402,0.393,0.128,1.47,0.589,1.44,0.689,0.884,0.282
ATCTCTAGGTAACAGTTCAGTGAATCCCGAGGAT,0.815,0.757,0.845,0.0711,0.513,0.831,0.517,0.208,0.915
ATCGAAAGGTCGAGGTTAGTATAGAGAAAGGGAA,2.8,4.49,4.52,1.18,4.37,2.51,0.341,2.75,0.514
GCTAGTTGGTCCGTAAAAGGTCACACACCGGTCG,5,5.04,4.7,0.491,5.6,3.5,1.82,3.97,1.94
CCTGCTAGGTTAATGGTCAGCTAAAGCAGCTCGC,0.863,0.422,0.563,0.452,0.173,0.215,-0.284,-0.293,-0.175
ATCTCTAGGTAACAAGTGCAGTGAAAGAGAGGAC,0.571,0.393,0.624,-0.169,0.249,1.11,0.468,0.287,0.625
CCAGACAGGTGAGAAGGTATCTCAGCCTCGATTA,-0.0686,0.015,0.26,0.0467,0.0793,-0.219,-0.183,-0.224,-0.56
CCAGACAGGTTAAAGGTAACTCAGTCTGGTACGC,1.09,2.24,1.28,0.388,3.23,1.37,-0.0486,1.62,0.276
AGTCAAAGTTCATCTCGGTAACGTAAGATATGCT,3.93,5.53,6.02,4.57,4.35,2.58,-0.318,,4.92
AGAATGAGGTTATACCTAGATCAGGGAAGAAAGT,0.483,1.75,1.14,1.51,2.12,2.05,0.418,1.11,0.345
